Reference: publication PMC12440807

biological target: Transcription elongation factor SPT6 (UniProt Q7KZ85); test: cross-link between two proteins; cross-linking mass spectrometry

Listed as a hit, yes:
Transcription elongation factor SPT5, O00267
Transcription elongation factor SPT4, P63272
DNA-directed RNA polymerase II subunit RPB7, P62487
